From PubChem BioAssay AID652115 (Broad Institute, 2013)
Several values for one entry are separate records, joined by “and”; a condition that tells them apart may be missing. Equal entries are not always repeated. The campaign covered roughly 330,000 compounds. About 3,800 (1.2%) were called active. This is one part of a sample in which actives are shown more often than they occur. Rule as the data show it: active = inhibition above about 15%; inconclusive = no clear call, values can overlap the other calls; inactive = below that. Some structures have more than one record in an assay (separate samples or runs), and their calls can disagree.

Each compound was assayed against NAD-dependent protein deacylase sirtuin-5, mitochondrial (Homo sapiens) (UniProt Q9NXA8) (assay: SIRT5 desuccinylase inhibitors, primary screen, biochemical, fluorescence imaging, single point, set 5 (AID 652115)). Details: Purified SirT5, succinyl-peptide AMC, trypsin-coupled fluorescence; at 15 µM; stronger effect = higher value.
NAD-dependent protein deacylase sirtuin-5, mitochondrial (Homo sapiens), sequence (Q9NXA8 whole entry, looked up): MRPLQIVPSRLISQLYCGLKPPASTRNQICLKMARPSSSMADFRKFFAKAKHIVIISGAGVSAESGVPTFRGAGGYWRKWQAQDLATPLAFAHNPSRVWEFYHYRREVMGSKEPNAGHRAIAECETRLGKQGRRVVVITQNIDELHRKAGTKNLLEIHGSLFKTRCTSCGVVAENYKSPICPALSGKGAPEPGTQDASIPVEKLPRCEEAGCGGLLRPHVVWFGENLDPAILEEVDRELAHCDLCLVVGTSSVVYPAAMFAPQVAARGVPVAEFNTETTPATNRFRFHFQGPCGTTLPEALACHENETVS

| Compound | inhibition |
| --- | --- |
| O=C(Nc1cc(Cl)cc(Cl)c1)N[C@@H]1CC[C@H](CCNS(=O)(=O)c2cccc(F)c2)O[C@H]1CO | 2.03% (inactive) |
| CO[C@@H]1CN(C)C(=O)c2ccc(NC(=O)C3CCCCC3)cc2OC[C@@H](C)N(Cc2nccs2)C[C@@H]1C | 3.01% (inactive) |
| CCOC(=O)N1CCN(C(=O)C[C@@H]2C[C@@]3(C(=O)OC)CC(C)(C)CC=C3N(Cc3ccco3)C2=O)CC1 | -1.2% (inactive) |
| COc1ccc(NC(=O)N[C@H]2CC[C@H](CCn3cc(-c4ccccc4F)nn3)O[C@H]2CO)cc1 | -0.072% (inactive) |
| C[C@H](CO)N1C[C@H](C)[C@@H](CN(C)Cc2cccnc2)Oc2cc(C3=CCCC3)ccc2S1(=O)=O | 0.149% (inactive) |
| CCN(CC(=O)NCCc1ccccc1)S(=O)(=O)c1ccccc1 | 13.5% (inactive) |
| Cc1ccc(-c2csc(NC(=O)Cn3[nH]c(=O)c4ccccc4c3=O)n2)cc1 | 112% (active) |
| Cc1ccccc1S(=O)(=O)N[C@@H]1CC[C@H](CCn2cc(-c3ccc(F)cc3)nn2)O[C@@H]1CO | -4.75% (inactive) |
| C[C@H]1CN([C@@H](C)CO)C(=O)Cc2cc(NC(=O)Cn3cnnn3)ccc2O[C@H]1CN(C)Cc1ccc(C(=O)O)cc1 | 18% (active) |
| CCNC(=O)[C@H]1[C@H](CO)[C@H]2Cn3c(ccc(-c4cccc(OC)c4)c3=O)[C@H]2N1Cc1nccs1 | -15.5% (inactive) |
| C[C@@H]1CN([C@H](C)CO)C(=O)c2cccc(NS(=O)(=O)c3ccc(Cl)cc3)c2O[C@H]1CN(C)Cc1ccc(C(F)(F)F)cc1 | 2.17% (inactive) |
| COc1cc(C2C3=C(CCCC3=O)OC3=C2C(=O)CCC3)ccc1OCC(=O)Nc1ccccc1 | 1.24% (inactive) |
| C/C(=C\c1ccccc1)C1NC(=O)c2c(sc3c2CCCC3)N1 (centres undefined) | -1.37% (inactive) |
| CN(Cc1ccccc1F)C[C@H]1[C@@H](c2ccccc2)[C@@H](CO)N1S(C)(=O)=O | 0.402% (inactive) |
| CN(C)Cc1cn(CC[C@H]2CC[C@H](NS(=O)(=O)c3ccccc3)[C@@H](CO)O2)nn1 | -3.23% (inactive) |
| C[C@H]1CCCCO[C@@H](CN(C)Cc2ccccc2)[C@@H](C)CN([C@@H](C)CO)C(=O)c2cc(NC(=O)Cc3ccccc3)ccc2O1 | 2.55% (inactive) |
| CO/N=C(\C(=O)N[C@@H]1C(=O)N2C(C(=O)O)=C(COC(C)=O)CS[C@H]12)c1csc(N)n1 (stereo in doubt) | -2.03% (inactive) and -4% (inactive) and 22.2% (active) |
| CN1C(=O)c2cc(NC(=O)Cc3cccs3)ccc2OC[C@@H]2O[C@@H](CC(=O)N[C@@H]3CCN(Cc4ccccc4)C3)CC[C@H]21 | -2.4% (inactive) |
| Cc1c(C(N)=O)sc2ncn(CCOc3ccccc3)c(=O)c12 | 25.5% (active) |
| COCCNc1nc(NCc2ccc(NC(C)=O)cc2)c2sccc2n1 | 16.4% (active) |

| Compound | inhibition |
| --- | --- |
| COc1ccc(-c2ocnc2C(=O)Nc2ccc3c(c2)CCC3)cc1 | 22.1% (active) |
| O=C(C[C@@H]1C[C@@H]2c3cc(NS(=O)(=O)c4ccc(F)cc4)ccc3O[C@@H]2[C@H](CO)O1)NCc1cc(F)ccc1F | -3.29% (inactive) |
| COc1ccccc1NC(=O)N[C@H]1C=C[C@H](CC(=O)N[C@@H](C)c2ccccc2)O[C@H]1CO | -1.94% (inactive) |
| CCS(=O)(=O)N1CC(=O)N2[C@H](CO)[C@@H](c3ccc(C#Cc4cccc(F)c4)cc3)[C@@H]2C1 | -0.525% (inactive) |
| C[C@H]1CN([C@@H](C)CO)C(=O)Cc2cc(NS(=O)(=O)c3ccccc3)ccc2O[C@@H]1CN(C)Cc1ccc(C(=O)Nc2ccccc2N)cc1 | -3.96% (inactive) |
| CCCNC(=O)Nc1ccc2c(c1)C(=O)N(C)C[C@H](OC)[C@H](C)CN(Cc1cccnc1)[C@@H](C)CO2 | 0.086% (inactive) |
| COc1ccc(NC(=O)Nc2ccc3c(c2)C(=O)N([C@H](C)CO)C[C@@H](C)[C@H](CN(C)CC2CCCCC2)OCCCC[C@@H](C)O3)cc1 | -2.57% (inactive) |
| Cc1nnc(NC(=O)c2ccc3nccnc3c2)s1 | 16.3% (active) |
| CCCN(C)C[C@H]1Oc2cc(-c3ccc(C)cc3)ccc2S(=O)(=O)N([C@H](C)CO)C[C@H]1C | 1.13% (inactive) |
| COc1cccc(CNc2nc(NCc3cccs3)nc3ccsc23)c1 | -1.12% (inactive) |
| COc1cccc(/C=C2/SC(=S)N(CC(=O)NC3C=CS(=O)(=O)C3)C2=O)c1 (centres undefined) | 7.07% (inactive) |
| CCCC#Cc1cnc2c(c1)C(=O)N([C@H](C)CO)C[C@H](C)[C@@H](CN(C)C(=O)c1cccnc1)O2 | -3.74% (inactive) |
| CC(C)NC(=O)N(C)C[C@H]1Oc2ncc(-c3ccc(C(=O)N(C)C)cc3)cc2C(=O)N([C@H](C)CO)C[C@H]1C | -4.27% (inactive) |
| C[C@H]1CN([C@@H](C)CO)C(=O)c2c(c3ccccc3n2C)-c2ccccc2CO[C@H]1CN(C)S(=O)(=O)c1ccc(C#N)cc1 | 3.54% (inactive) |
| C[C@@H]1CCCCO[C@H](CN(C)Cc2ccc(C(F)(F)F)cc2)[C@H](C)CN([C@H](C)CO)C(=O)c2cc(NC(=O)Nc3ccc(F)cc3)ccc2O1 | 5.62% (inactive) |
| CCN(CC)c1ncnc2c1ncn2[C@H]1CN(Cc2cccs2)C[C@@H](CO)O1 | 0.751% (inactive) |
| COCC(=O)N(C)C[C@H]1Oc2cc(C#CC(C)C)ccc2S(=O)(=O)N([C@H](C)CO)C[C@@H]1C | 3.27% (inactive) |
| COc1ccc(C#Cc2cnc3c(c2)C(=O)N([C@H](C)CO)C[C@H](C)[C@H](CN(C)C(=O)CC2CC2)O3)cc1 | 8.29% (inactive) |
| O=C(C[C@H]1CC[C@@H]2[C@H](COC[C@H](O)CN2S(=O)(=O)c2ccc(Cl)cc2)O1)N[C@@H]1CCN(Cc2ccccc2)C1 | 0.669% (inactive) |
| COc1cc(C)c(CN2CCN(C(=O)CCC(=O)c3ccc(C)s3)CC2)cc1OC | 19.2% (active) |
